Measurements reported in PubChem BioAssay.

These molecules were tested against NADPH oxidase 4 (Homo sapiens) (UniProt Q9NPH5) (assay: NOX4-dependent H2O2 signal modulators, primary screen, NOX inhibitor project, cell-based, HEK293-NOX4, tetracycline-induced, Amplex Red fluorescence (AID 1160)). Conditions: 45 min, higher = more signal, called active from +8 up or from −8 down.
Sequence of NADPH oxidase 4 (Homo sapiens) (Q9NPH5 whole entry, looked up): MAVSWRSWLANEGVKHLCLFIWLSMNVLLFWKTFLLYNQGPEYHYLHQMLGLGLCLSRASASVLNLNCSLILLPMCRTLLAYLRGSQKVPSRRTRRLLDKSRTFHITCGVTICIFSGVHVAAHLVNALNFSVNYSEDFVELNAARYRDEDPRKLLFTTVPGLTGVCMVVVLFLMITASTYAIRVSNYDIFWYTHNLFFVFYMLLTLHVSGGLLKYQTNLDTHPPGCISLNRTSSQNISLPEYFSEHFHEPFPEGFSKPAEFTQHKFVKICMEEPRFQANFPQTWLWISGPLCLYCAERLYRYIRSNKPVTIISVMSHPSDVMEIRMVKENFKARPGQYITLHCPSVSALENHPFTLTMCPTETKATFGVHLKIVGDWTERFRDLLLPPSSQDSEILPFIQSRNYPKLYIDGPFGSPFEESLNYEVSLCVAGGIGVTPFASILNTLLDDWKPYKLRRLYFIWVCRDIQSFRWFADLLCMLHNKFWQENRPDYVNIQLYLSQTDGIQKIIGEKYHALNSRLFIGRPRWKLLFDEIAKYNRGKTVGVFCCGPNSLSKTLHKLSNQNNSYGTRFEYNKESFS

z-score, inactive:
COCCOC(=O)N1C(=O)[C@@]2(c3ccccc31)[C@H](c1ccc(OCCO)cc1)N1[C@H](c3ccccc3)[C@H](c3ccccc3)OC(=O)[C@H]1[C@@H]2C(=O)N1CCCCCCC1 0.901
CCCCCN1CC=CC23O[C@@H]4/C=C\CCC(C)OC(=O)C4[C@H]2C(=O)N(CCCCCCO)[C@@H]3C1=O (some centres undefined) 0.0532
COCCOC(=O)N1C(=O)[C@@]2(c3ccccc31)[C@H](c1ccccc1OCCO)N1[C@H](c3ccccc3)[C@H](c3ccccc3)OC(=O)[C@H]1[C@@H]2C(=O)N1CCCCCCC1 -1.29
C=C[C@@H](OC)[C@H](OC(=O)Nc1ccc(SC)cc1)c1ccc(OCCO)cc1 0.357
COC(=O)[C@@]1(Cc2ccc(F)cc2)[C@H]2c3cc(C(=O)N(C)C)n(Cc4c(CO)[nH]cc(C)c4=O)c3C[C@H]2CN1C(=O)c1ccccc1 -0.0408
Cc1ccccc1C(O)C1C=CC2C(=O)N(c3ccccc3)C(=O)C2N1Nc1ccc([N+](=O)[O-])cc1 (centres undefined) -3.58
COc1cc(NN2C(C(O)c3cc(OC)c(OC)c(OC)c3)C=CC3C(=O)N(c4ccccc4)C(=O)C32)cc(OC)c1OC (centres undefined) -4.26
C=CCC(OC(C)=O)[C@@H]1[C@@H](N(Cc2cccc3ccccc23)C(=O)c2cccc3ccccc23)c2cc(OCCCO)ccc2N1C(=O)c1ccc2ccccc2c1 (some centres undefined) -1.09
COC(=O)[C@@]1(Cc2ccccc2)[C@H]2c3cc(C(=O)N4CCCC4)n(CCSCCO)c3C[C@H]2CN1C(=O)c1ccccc1 -0.446
